# In the supplement of paper PMC4466140:
# Molecular target: AgAbp1
# Assay: SPOT peptide array binding signal intensity (averaged, normalized) (arbitrary units (background-subtracted, floor 0; scale differs between SH3 domains)); higher = stronger binding of the SH3 domain to the peptide
# Outline: (§1)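 Detection of bound protein relied on anti-GST antibody, an HRP anti-mouse secondary and luminol, with imaging and quantification in Genespotter. The bound protein was GST-fused SH3 domains from four yeast species, incubated at 10 μg/ml overnight at 4°C in TBS-based blocking buffer on cellulose membranes carrying synthetic 15-mer peptides with cysteines replaced by serines. Binding signal is normalized, background-subtracted spot intensity averaged over replicates, in arbitrary units that differ between domains.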
row,Binder,SPOT peptide array binding signal intensity
1,DKKTKPTPPPKPSHL,1090

# Molecular target: AgBbc1
# Assay: as above
# Outline: as §1
row,Binder,SPOT peptide array binding signal intensity
1,DKKTKPTPPPKPSHL,24.8

# Molecular target: AgBem1-D1
# Assay: as above
# Outline: as §1
row,Binder,SPOT peptide array binding signal intensity
1,DKKTKPTPPPKPSHL,≤ 0

# Molecular target: AgBzz1-D1
# Assay: as above
# Outline: as §1
row,Binder,SPOT peptide array binding signal intensity
1,DKKTKPTPPPKPSHL,61

# Molecular target: AgBzz1-D2
# Assay: as above
# Outline: as §1
row,Binder,SPOT peptide array binding signal intensity
1,DKKTKPTPPPKPSHL,34.5

# Molecular target: AgCyk3
# Assay: as above
# Outline: as §1
row,Binder,SPOT peptide array binding signal intensity
1,DKKTKPTPPPKPSHL,1

# Molecular target: AgFus1
# Assay: as above
# Outline: as §1
row,Binder,SPOT peptide array binding signal intensity
1,DKKTKPTPPPKPSHL,6

# Molecular target: AgHof1
# Assay: as above
# Outline: as §1
row,Binder,SPOT peptide array binding signal intensity
1,DKKTKPTPPPKPSHL,18.5

# Molecular target: AgHse1
# Assay: as above
# Outline: as §1
row,Binder,SPOT peptide array binding signal intensity
1,DKKTKPTPPPKPSHL,≤ 0

# Molecular target: AgLsb1
# Assay: as above
# Outline: as §1
row,Binder,SPOT peptide array binding signal intensity
1,DKKTKPTPPPKPSHL,≤ 0

# Molecular target: AgLsb4
# Assay: as above
# Outline: as §1
row,Binder,SPOT peptide array binding signal intensity
1,DKKTKPTPPPKPSHL,≤ 0

# Molecular target: AgMyo5
# Assay: as above
# Outline: as §1
row,Binder,SPOT peptide array binding signal intensity
1,DKKTKPTPPPKPSHL,≤ 0

# Molecular target: AgNbp2
# Assay: as above
# Outline: as §1
row,Binder,SPOT peptide array binding signal intensity
1,DKKTKPTPPPKPSHL,≤ 0

# Molecular target: AgRvs167
# Assay: as above
# Outline: as §1
row,Binder,SPOT peptide array binding signal intensity
1,DKKTKPTPPPKPSHL,0.167

# Molecular target: AgSho1
# Assay: as above
# Outline: as §1
row,Binder,SPOT peptide array binding signal intensity
1,DKKTKPTPPPKPSHL,45

# Molecular target: AgSla1-D1-D2
# Assay: as above
# Outline: as §1
row,Binder,SPOT peptide array binding signal intensity
1,DKKTKPTPPPKPSHL,≤ 0

# Molecular target: AgSla1-D3
# Assay: as above
# Outline: as §1
row,Binder,SPOT peptide array binding signal intensity
1,DKKTKPTPPPKPSHL,2

# Molecular target: CaAbp1-D1
# Assay: as above
# Outline: as §1
row,Binder,SPOT peptide array binding signal intensity
1,DKKTKPTPPPKPSHL,1790

# Molecular target: CaAbp1-D2
# Assay: as above
# Outline: as §1
row,Binder,SPOT peptide array binding signal intensity
1,DKKTKPTPPPKPSHL,3130

# Molecular target: CaBbc1
# Assay: as above
# Outline: as §1
row,Binder,SPOT peptide array binding signal intensity
1,DKKTKPTPPPKPSHL,50.8

# Molecular target: CaBem1-D1
# Assay: as above
# Outline: as §1
row,Binder,SPOT peptide array binding signal intensity
1,DKKTKPTPPPKPSHL,≤ 0

# Molecular target: CaBzz1-D1
# Assay: as above
# Outline: as §1
row,Binder,SPOT peptide array binding signal intensity
1,DKKTKPTPPPKPSHL,1480

# Molecular target: CaBzz1-D2
# Assay: as above
# Outline: as §1
row,Binder,SPOT peptide array binding signal intensity
1,DKKTKPTPPPKPSHL,262

# Molecular target: CaCyk3
# Assay: as above
# Outline: as §1
row,Binder,SPOT peptide array binding signal intensity
1,DKKTKPTPPPKPSHL,≤ 0

# Molecular target: CaFus1
# Assay: as above
# Outline: as §1
row,Binder,SPOT peptide array binding signal intensity
1,DKKTKPTPPPKPSHL,≤ 0

# Molecular target: CaHof1
# Assay: as above
# Outline: as §1
row,Binder,SPOT peptide array binding signal intensity
1,DKKTKPTPPPKPSHL,0.75

# Molecular target: CaHse1
# Assay: as above
# Outline: as §1
row,Binder,SPOT peptide array binding signal intensity
1,DKKTKPTPPPKPSHL,8.5

# Molecular target: CaLsb1
# Assay: as above
# Outline: as §1
row,Binder,SPOT peptide array binding signal intensity
1,DKKTKPTPPPKPSHL,0.5

# Molecular target: CaLsb4
# Assay: as above
# Outline: as §1
row,Binder,SPOT peptide array binding signal intensity
1,DKKTKPTPPPKPSHL,≤ 0

# Molecular target: CaMyo5
# Assay: as above
# Outline: as §1
row,Binder,SPOT peptide array binding signal intensity
1,DKKTKPTPPPKPSHL,≤ 0
